The test has as its system VDR:RXRa (NR concentration 270 nM, RXRa partner concentration 90 nM). Kind of test: PBM binding z-score (relative to random genomic background probes); higher = stronger binding; sequences stand for … in GC…GCGATTGACAGCGTAGAATGAAGG
As for the experimental part: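 Protein-binding microarray (Agilent 4x180K custom design, double-stranded 60-nt probes: 5' GC cap, 34-nt variable region, 24-nt constant primer region; full probe sequence given). Purified or IVT nuclear receptor:RXRα heterodimers (3:1 NR:RXRα, mostly 270:90 nM) or homodimers were incubated for 1 h in PBS with 2% milk and no ligand, then detected with Alexa488 antibodies. Fluorescence from o1-orientation probes (~5 replicates averaged) was converted to z-scores against 500 random hg19 background probes. Variable regions are seed direct-repeat (DR0–DR5) sites, all their single-nucleotide variants and half-site ablations.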
TCTTGTAGATCAACAGGAGGGTAAGAAAGATCGA gave a PBM binding z-score of 0.029.

For GCAGACAGGTGAAACGCAGGTAACTTAGGGTGGC, the PBM binding z-score is -0.477.

In the case of TCTATTAGTTGAAGGGCAACCGGCGAGTCCGTTT, the PBM binding z-score is 0.946.

In turn, GCTCGGAGGAGAAGGTCAGAGCTTTGTCCGTAGA displayed a PBM binding z-score of 0.324.

In turn, CCTAGTTGGTCAAGGTGACACACGCTATAGGTAC showed a PBM binding z-score of 0.694.

For TGTCAAAGTTCAAAGGTAACTTAAGTATCCACAC, the PBM binding z-score came to 5.09.

In turn, CAAACTAGGTCATAGGTCAAAGTCGAGCCAACCA returned a PBM binding z-score of 4.9.

Consider GCTTGGAGGACAAGGTCAGAGCTTTGTCCGTAGA, for which the PBM binding z-score came to 1.41.

CCGACTGTGGCAGAAAGGTTACCATACCATCCGG yielded a PBM binding z-score of 0.378.

With ACATACAGGTGAGTGAAGGTAACTCAGCTGGACG, the PBM binding z-score turned out to be 0.0169.

CTCGAAAGGTCGTGCTCAGGTGAGGATACCAAAC returned a PBM binding z-score of 3.3.

TCATATAGGTAAAAGTGAAAGTCGAACGATATGA had a PBM binding z-score of 0.265.

The sequence ATCTCTAGGTAACAAGTTCAGTCAAAGAGAGGAC had a PBM binding z-score of 1.74.

AGAACGAGGGCAATCAGTTGATAGCACGGGTGGC yielded a PBM binding z-score of 2.58.

Turning to ACTAGTTGGTCAGCTGAGGTCACAAACAATTCGG, the PBM binding z-score was 4.24.

In turn, CCTAGCAGCCCAATCTGGGTCACTCAAGGCTTGA gave a PBM binding z-score of 0.11.

For the sequence TAGCCTAGGTCATGCGGGCCAGTATTGTGTCGGC, the PBM binding z-score is 2.92.

With TCGAGTAGGTTACCAATGGGGCATCCAGCTTTCT, the PBM binding z-score was -0.0688.

AGAATGAGGTTCTACGTAGATCAGGGAAGAAAGT yielded a PBM binding z-score of -0.436.

For the sequence TAGCCTAGGTCGTGGGCCAGTATACCACGCGAAC, the PBM binding z-score is -0.199.

Turning to TCAGAGAGGTGAAGGTAACTCAGGTACGCAGTCG, the PBM binding z-score stood at 0.999.

Regarding TCTGCTAGCTCAACGATGGTCAGCTAATCTGCTA, the PBM binding z-score is -0.662.

The sequence GCAACTGGGGCATCAGCAGGTTACCATAACTTAA returned a PBM binding z-score of -0.109.

As for GCAGACAGGTGAAGCGCAGGTAACTCAGGGTGGC, the PBM binding z-score was -0.67.

Take TCATGTAGATCAATAGAGGTTAAGAAAGTGCGCT: the PBM binding z-score is 1.93.

ACTCGTTGGTCAGCTGAGGTCACACACAATTCGG: the PBM binding z-score is 4.61.

Turning to AGACTGAGGTTATTAAGATCAGGGAATTGCGGTC, the PBM binding z-score was determined as 2.39.

Sequence TCATATAGATAAACAGGTGAAAGTCCGTAAGTTA returned a PBM binding z-score of 1.18.

Turning to ATATGCAGGTTACATCCGGGTCATTCAGGCTATG, the PBM binding z-score was found to be 4.47.

With GCTGCTAGGTCAGGTTGGTCAGCTACCGGGTACG, the PBM binding z-score is 0.397.

Sequence CTCGAAAGGTCGTGCTCGGGTGAGTATACCAAAC gave a PBM binding z-score of 3.43.

The sequence TGAATGAGGTTATAGGATCAGGGAACGTTGCAAA yielded a PBM binding z-score of 1.13.

As to ATATGTAGGTTATCGGGTCATCCAGTTTGCGCAT, the PBM binding z-score is 5.43.

ATCTTTAGGTAACCAAGTTCAGTGAATGCCGAAC yielded a PBM binding z-score of 4.36.

As to GTACCAAGGAGAATAGGTCGTTGATGAGTAGGCG, the PBM binding z-score stood at 0.0366.

For the sequence CGTCGAAGGTCAGAGAGGTCAGTGAATGCCGAGT, the PBM binding z-score worked out at 7.5.

CCTATTAGTTGACCATAAGCGCAACCGAAGCTCG displayed a PBM binding z-score of 1.05.

As for CGAACGAGGGCATGAGTTTATAGCAAATGCCGAT, the PBM binding z-score came out at 3.02.

For the sequence CTACCAAGTTGAACAAGGTCGTTGATTACTATTC, the PBM binding z-score came to 5.18.

ATATGTAGGTTACATCCTGGTCATTCAGGCTATG had a PBM binding z-score of 0.956.

Source of the values: the supplement of paper PMC6555819.
